PubChem BioAssay (NCI)
Compounds without any hit were thinned out: in the full panel of roughly 83,000, 20% have a hit.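 Step 1: grow cells in 96-well plates. Step 2: add test compound at a single concentration. Step 3: incubate 48 h. Step 4: record percent growth.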 Active and inactive are the calls of the source.

Tested on: U251 CNS
Assay: NCI-60 one-dose screen, 48 h (100 = growth as untreated, 0 = no growth, -100 = all killed)
Settings: 10 µM
Protocol: Growth inhibition of the U251 human tumor cell line is measured as a screen for anti-cancer activity. Cells are grown in 96 well plates and exposed to the test compound for 48 hours. Compounds are tested at a single concentration, which is 10^-5 M for most compounds. The reported endpoint is percent growth (GI% or GIPRCNT), where numbers from 0 - 100% represent growth inhibition, and numbers from -100% - 0 represent cell death. For example, a value of 40 represents 60% growth inhibition. A value of 0 means no net growth occurred over the course of the experiment. A value of -40 indicates 40% of cells at the beginning of the experiment died by the end of the experiment. A value of -100 means all cells are dead at the end of the experiment.
NCI-60 Human Tumor Cell Lines Screen was performed using the standard one-dose NCI protocol, which is described in more detail at https://dtp.cancer.gov/discovery_development/nci-60/default.htm.
Compounds with GIPRCNT values below 10 were considered active. Activity score was based on GIPRCNT using the following formula: […]
Score is 0 for GIPRCNT values of 100 or above, 50 for GIPRCNT values of 0, and 100 for GIPRCNT values of -100.

Row | SMILES | growth
1 | N#Cc1c(-c2ccc(F)cc2)nc(SCc2ccc([N+](=O)[O-])cc2)nc1N1CCOCC1 | 55.3% (inactive)
2 | O=C(Nc1cccc(C(F)(F)F)c1)c1cncc(C#Cc2cnc3cccnn23)c1 | 67.6% (inactive)
3 | CC1CC(c2ccc(N(C)C)cc2)=NN1c1nc(O)c(C2=c3cc(Br)ccc3=NC2=O)s1 (stereo not given) | 69.9% (inactive)
4 | Cc1ccc(-c2cc(C(=O)N=Nc3c(O)[nH]c4ccccc34)c3ccccc3n2)cc1 | 27.2% (inactive)
5 | C#Cc1ccc(S(=O)(=O)Nc2cccc(-c3csc(NC(C)=O)n3)c2)cc1 | 81.8% (inactive)
6 | O=C(CSc1nnc(-c2c[nH]c3ccccc23)n1-c1ccccc1)Nc1ccc(C(=O)/C=C/c2cccc([N+](=O)[O-])c2)cc1 | 92.5% (inactive)
7 | CC1(C)CC[C@]2(C(=O)NCCCNCCCCNCCCN)CC[C@]3(C)C(=CC[C@@H]4[C@@]5(C)Cc6c([nH]c7ccccc67)C(C)(C)[C@@H]5CC[C@]43C)[C@H]2C1 | 89.5% (inactive)
8 | O=C(N/C(=C1/OCCN1Cc1ccccc1)[P+](c1ccccc1)(c1ccccc1)c1ccccc1)c1ccccc1 | 14.3% (inactive)
9 | CC(=O)Nc1ccc(-c2cn(-c3cccc(C(=O)Nc4ccc(Cl)c(C(F)(F)F)c4)c3)nn2)cn1 | -59.5% (active)
10 | COc1ccc(-c2ccc(/C=N/NC(=O)c3[nH]c4ccc(Br)cc4c3-c3ccccc3)o2)cc1 | 26.2% (inactive)
11 | COc1ccc(-c2cc(C(=O)N=Nc3c(O)[nH]c4ccc(Br)cc34)c3ccccc3n2)cc1 | -67.7% (active)
12 | O=C(/C=C/Nc1ccc(F)cc1F)c1ccc2c(c1)Nc1ccccc1S2 | 73% (inactive)
13 | COc1ccc(-c2ccc(/C=N/NC(=O)c3[nH]c4ccc(Br)cc4c3-c3ccccc3)s2)cc1 | 35.9% (inactive)
14 | O=C(CSc1nnc(-c2c[nH]c3ccccc23)n1-c1ccccc1)c1ccc(Br)cc1 | 61.6% (inactive)
15 | O=C(CS(=O)(=O)c1oc(-c2ccc(Cl)cc2)nc1S(=O)(=O)c1ccc(Cl)cc1)N1CCOCC1 | 35.9% (inactive)
16 | O=C(NO)c1ccc(CNc2nc(-c3ccccc3)c3ccccc3n2)cc1 | -37.7% (active)
17 | O=C1Nc2ccc(F)cc2/C1=C/c1cccc(OCc2ccccc2)c1 | 6.3% (active)
18 | COc1cc(-c2nc3cc(Cl)c(Cl)cc3[nH]2)ccc1OCc1nnc(-c2ccc(Br)cc2)o1 | 1.03% (active)
19 | O=C(CN1CCN(c2ncnc3c2cnn3-c2ccccc2)CC1)Nc1nncs1 | -72.5% (active)
20 | O=C(CNc1nc(-c2ccccc2)cs1)Nc1ccccc1 | -85.2% (active)

Row | SMILES | growth
21 | O=C1Nc2ccc(Cl)cc2/C1=C/c1ccc(OCc2ccccn2)cc1 | 23.7% (inactive)
22 | CN1CCN(c2ccc(C(=O)/C=C/c3ccc(OC(F)F)cc3)cc2)CC1 | -15.6% (active)
23 | Clc1ccc(/C=N/Nc2ncnc3sc4c(c23)CCN(Cc2ccccc2)C4)cc1 | -83.8% (active)
24 | CC(=O)NS(=O)(=O)c1ccc(NC(=O)CSC2=NC(c3ccccc3)C(C(C)=O)=C(C)N2)cc1 (stereo not given) | 116% (inactive)
25 | CCOC(=O)C1=C(N)N(c2ccccc2)C2=C(C(=O)CC(C)(C)C2)C1c1ccc(Cl)cc1 (stereo not given) | 42% (inactive)
26 | COC1CC(Cn2cc(COc3ccc4ccc(=O)oc4c3)nn2)C(OCc2ccccc2)C(OCc2ccccc2)C1OCc1ccccc1 (stereo not given) | 100% (inactive)
27 | CO[C@@H]1CSSC1Cn1nc(-c2ccc(Oc3ccccc3)cc2)c2c(N)ncnc21 (stereo not given in full) | 49.5% (inactive)
28 | Cc1cc(=O)oc2cc(OCCCCOc3ccc(/C=C/C(=O)Nc4ccc(F)c(Cl)c4)cc3)ccc12 | 95.1% (inactive)
29 | CC(=C(c1ccc(OCCN2CCCCC2)cc1)c1ccc(OCCN2CCCCC2)cc1)c1ccccc1 | 1.29% (active)
30 | COc1ccc(-c2ccc(SCC(=O)Nc3ccc(C#N)cc3)nn2)cc1 | 70.7% (inactive)
31 | CC1=C(c2cc(-c3ccc(Cl)cc3)c(C#N)c(N)n2)C(c2ccccc2)NC(=S)N1 (stereo not given) | 38.8% (inactive)
32 | O=C(Cn1nc(-c2ccccc2)ccc1=O)NN1C(=O)c2ccccc2C1=O | 102% (inactive)
33 | CN1C(=O)N(C)C2SC(N/N=C/c3cccs3)=NC21 (stereo not given) | 22.8% (inactive)
34 | O=C(CSc1nnc(-c2ccc3nc(-c4ccccc4)[nH]c3c2)o1)Nc1ccc(Cl)cc1 | 48.9% (inactive)
35 | COc1cc2c3c(n(CCCn4ccnc4)c(=O)c2cc1OC)-c1nc2c(cc1C3=O)OCO2 | 20.9% (inactive)
36 | Cc1ccc(/C=C/C(=O)c2ccc(S(=O)(=O)NCCNc3nc(Nc4ccc(F)cc4)nc(N(C)C)n3)cc2)cc1 | -57.3% (active)
37 | CN1CCN(c2ccc(Nc3nc(NCCCNC(=O)c4ccc(F)cc4)c4sccc4n3)cc2)CC1 | 19.7% (inactive)
38 | C=C1CCC2C3(C)COC(c4cc(F)cc(F)c4)OC3CCC2(C)C1C/C=C1/C(=O)OCC1O (stereo not given) | -95.2% (active)
39 | COc1ccc2nc(Cl)c(-c3cc(-c4ccccc4)nc(=O)[nH]3)cc2c1 | 12.6% (inactive)
40 | Cc1cccc(-c2nc(Nc3ccccc3C(=O)O)c3ccccc3n2)c1 | 26.6% (inactive)
